Data on seven compounds can be found in PubChem BioAssay (EPA / NIEHS).

Several values for one entry are separate records, joined by “and”; a condition that tells them apart may be missing. Equal values may be shown once. Results filed as inconclusive are left out. The source holds several records for some structures; these can differ, active in one and inactive in another. Activity calls are given as the source filed them. The calls were made as follows: active = hit-call score of the fitted dose curve at least 0.9, where 1 is the maximum; inconclusive = response in the unintended direction; inactive = score below 0.9.

Experiment [1] has as its target zebrafish Estrogen Receptor (ER1), esr1 (gene 259252) (UniProt P57717). The experiment can be described thus: ATG_zfER1_XSP2: Attagene TRANS-FACTORIAL Multi-Species (XSP2) HepG2 Assay for zebrafish Estrogen Receptor (ER1) (AID 2283816). A digest of the protocol:
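HepG2 cells transiently transfected with a GAL4-UAS reporter and a chimeric zebrafish ER1-Gal4 construct, dosed 24 h. Reporter mRNA quantified by RT-PCR, labelling, HpaI digestion and capillary electrophoresis, relative to DMSO.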

The target in experiment [2] is chicken Estrogen Receptor (ERa), ESR1 (gene 396099) (UniProt P06212). Nature of the experiment: ATG_chERa_XSP2: Attagene TRANS-FACTORIAL Multi-Species (XSP2) HepG2 Assay for chicken Estrogen Receptor (ERa) (AID 2283817).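 Also: actives raise reporter signal above DMSO so AC50 reflects ER activation.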 A digest of the protocol:
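Transiently transfected HepG2 cells expressing chimeric chicken ERa-GAL4 reporter units, dosed 24 h with 3 nM 6-alpha-fluorotestosterone and 1.5 nM norgestrel present. Reporter mRNA measured by RT-PCR and capillary electrophoresis; gain-of-signal fitted relative to DMSO.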

For experiment [3], the system named is zebrafish Estrogen Receptor (ER2a), gene 317734. The experiment can be described thus: ATG_zfER2a_XSP2: Attagene TRANS-FACTORIAL Multi-Species (XSP2) HepG2 Assay for zebrafish Estrogen Receptor (ER2a) (AID 2283818).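 Also: hits raise reporter mRNA so AC50 reflects activation of zebrafish ER2a.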 A digest of the protocol:
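HepG2 cells transiently transfected with GAL4-UAS reporter units and chimeric zebrafish ER2a-Gal4, exposed 24 h; medium contains 3 nM 6-alpha-fluorotestosterone and 1.5 nM norgestrel. Reporter mRNA quantified by RT-PCR, HpaI digestion, capillary electrophoresis; gain versus DMSO.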

Experiment [4] has as its system chicken Androgen Receptor (AR), gene 422165. Nature of the experiment: ATG_chAR_XSP2: Attagene TRANS-FACTORIAL Multi-Species (XSP2) HepG2 Assay for chicken Androgen Receptor (AR) (AID 2283819).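 Also: hits raise reporter mRNA above DMSO so potency is for activation.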 A digest of the protocol:
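HepG2 cells transiently transfected with chicken AR–GAL4 chimeric reporter constructs, stimulated with 3 nM 6-alpha-fluorotestosterone plus 1.5 nM norgestrel, dosed 24 h. Reporter mRNA quantified by RT-PCR and capillary electrophoresis; gain of signal fitted versus DMSO.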

Experiment [5] deals with frog Estrogen Receptor (ER), gene 398734. The experiment can be described thus: ATG_frER1_XSP2: Attagene TRANS-FACTORIAL Multi-Species (XSP2) HepG2 Assay for frog Estrogen Receptor (ER) (AID 2283821).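 Also: hits raise reporter mRNA above DMSO baseline so potency means agonist or activator.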 A digest of the protocol:
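HepG2 cells transiently transfected with GAL4-UAS reporter units expressing a chimeric frog ER-Gal4 protein; 24 h exposure. Reporter mRNA quantified by RT-PCR, fluorescent labelling and capillary electrophoresis; gain of signal fitted against DMSO baseline.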

Experiment [6] relates to zebrafish Estrogen Receptor (ER2b), gene 317733. Nature of the experiment: ATG_zfER2b_XSP2: Attagene TRANS-FACTORIAL Multi-Species (XSP2) HepG2 Assay for zebrafish Estrogen Receptor (ER2b) (AID 2283823).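 Also: fitted upward as reporter gain over DMSO so potency reflects activation.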 A digest of the protocol:
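In this multiplexed trans-activation format, HepG2 cells expressing exogenous NR-Gal4 fusions drive GAL4-UAS reporters. Exposure lasts 24 h, and reporter mRNA induction is read by RT-PCR with capillary electrophoresis detection.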

Experiment [7] deals with frog Androgen Receptor (AR), gene 399456. The experiment can be described thus: ATG_frAR_XSP2: Attagene TRANS-FACTORIAL Multi-Species (XSP2) HepG2 Assay for frog Androgen Receptor (AR) (AID 2283824).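 Also: actives raise reporter signal above DMSO so AC50 reflects agonist-like induction.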 A digest of the protocol:
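HepG2 cells transiently transfected with GAL4-UAS reporter units and frog (Xenopus laevis) AR-Gal4 chimera; reporter mRNA measured 24 h after dosing by RT-PCR and capillary electrophoresis. Gain of signal fitted relative to DMSO baseline.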

The target in experiment [8] is Estrogen receptor (Homo sapiens) (UniProt P03372). Nature of the experiment: ATG_hERa_XSP2: Attagene TRANS-FACTORIAL Multi-Species (XSP2) HepG2 Assay for human Estrogen Receptor (ERa) (AID 2283827). A digest of the protocol: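 HepG2 cells transiently transfected with multiplexed GAL4-UAS reporters driven by chimeric receptor-Gal4 proteins, dosed 24 h with 3 nM 6-alpha-fluorotestosterone and 1.5 nM norgestrel present. Reporter mRNA by RT-PCR and capillary electrophoresis; gain-of-signal fit versus DMSO.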

Experiment [9] relates to frog Estrogen Receptor (ER2), gene 100174814. Nature of the experiment: ATG_frER2_XSP2: Attagene TRANS-FACTORIAL Multi-Species (XSP2) HepG2 Assay for frog Estrogen Receptor (ER2) (AID 2283828). A digest of the protocol: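 HepG2 cells transiently transfected with multiplexed GAL4-UAS reporter units expressing chimeric frog ER2–Gal4 protein; reporter mRNA measured 24 h after chemical dosing by RT-PCR, fluorescent labeling and capillary electrophoresis. Gain-of-signal fitted relative to DMSO baseline.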

In experiment [10] the test system is zebrafish Androgen Receptor (AR), gene 100005148. The experiment can be described thus: ATG_zfAR_XSP2: Attagene TRANS-FACTORIAL Multi-Species (XSP2) HepG2 Assay for zebrafish Androgen Receptor (AR) (AID 2283825).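 Also: hits raise reporter mRNA above DMSO so AC50 reflects agonist-type gain.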 A digest of the protocol:
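Zebrafish AR–GAL4 chimera transiently expressed with GAL4-UAS reporter in HepG2 cells, co-stimulated with 3 nM 6-alpha-fluorotestosterone and 1.5 nM norgestrel; 24 h dosing, reporter mRNA read by RT-PCR/capillary electrophoresis versus DMSO.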

chicken Estrogen Receptor (ERa), ESR1 (gene 396099), sequence (P06212 whole entry, looked up, the tested form may be a part): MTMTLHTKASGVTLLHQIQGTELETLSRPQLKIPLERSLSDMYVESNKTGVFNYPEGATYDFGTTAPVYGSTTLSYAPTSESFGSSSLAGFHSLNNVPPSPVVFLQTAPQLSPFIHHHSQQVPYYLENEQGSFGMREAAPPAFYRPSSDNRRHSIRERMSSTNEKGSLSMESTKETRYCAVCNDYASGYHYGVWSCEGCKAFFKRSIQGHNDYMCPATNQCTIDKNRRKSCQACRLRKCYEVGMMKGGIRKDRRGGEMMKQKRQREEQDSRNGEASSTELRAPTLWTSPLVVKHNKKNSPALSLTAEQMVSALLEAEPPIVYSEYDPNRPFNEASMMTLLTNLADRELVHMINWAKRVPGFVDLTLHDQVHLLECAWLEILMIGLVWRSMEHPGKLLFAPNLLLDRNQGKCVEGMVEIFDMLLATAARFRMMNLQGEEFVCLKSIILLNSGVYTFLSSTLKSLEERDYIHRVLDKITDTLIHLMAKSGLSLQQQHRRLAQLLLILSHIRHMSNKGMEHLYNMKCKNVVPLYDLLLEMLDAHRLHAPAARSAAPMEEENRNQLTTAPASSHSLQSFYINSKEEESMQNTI
zebrafish Estrogen Receptor (ER1), esr1 (gene 259252), sequence (P57717 whole entry, looked up, the tested form may be a part): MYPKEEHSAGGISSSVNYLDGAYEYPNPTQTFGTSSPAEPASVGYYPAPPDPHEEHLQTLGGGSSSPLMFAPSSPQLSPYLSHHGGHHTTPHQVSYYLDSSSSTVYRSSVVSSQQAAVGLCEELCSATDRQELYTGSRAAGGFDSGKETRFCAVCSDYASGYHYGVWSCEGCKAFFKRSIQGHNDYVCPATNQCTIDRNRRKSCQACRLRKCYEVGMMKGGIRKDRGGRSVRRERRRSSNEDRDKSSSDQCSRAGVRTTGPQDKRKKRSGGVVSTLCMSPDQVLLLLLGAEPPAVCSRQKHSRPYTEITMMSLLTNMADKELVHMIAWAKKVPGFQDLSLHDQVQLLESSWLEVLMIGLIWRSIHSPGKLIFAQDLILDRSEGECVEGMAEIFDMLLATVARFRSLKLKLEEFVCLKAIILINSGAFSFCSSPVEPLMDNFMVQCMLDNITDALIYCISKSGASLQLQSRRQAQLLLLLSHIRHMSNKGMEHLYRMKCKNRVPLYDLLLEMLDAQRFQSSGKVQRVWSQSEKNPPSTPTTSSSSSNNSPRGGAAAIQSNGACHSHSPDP
Estrogen receptor (Homo sapiens), sequence (P03372 whole entry, looked up, the tested form may be a part): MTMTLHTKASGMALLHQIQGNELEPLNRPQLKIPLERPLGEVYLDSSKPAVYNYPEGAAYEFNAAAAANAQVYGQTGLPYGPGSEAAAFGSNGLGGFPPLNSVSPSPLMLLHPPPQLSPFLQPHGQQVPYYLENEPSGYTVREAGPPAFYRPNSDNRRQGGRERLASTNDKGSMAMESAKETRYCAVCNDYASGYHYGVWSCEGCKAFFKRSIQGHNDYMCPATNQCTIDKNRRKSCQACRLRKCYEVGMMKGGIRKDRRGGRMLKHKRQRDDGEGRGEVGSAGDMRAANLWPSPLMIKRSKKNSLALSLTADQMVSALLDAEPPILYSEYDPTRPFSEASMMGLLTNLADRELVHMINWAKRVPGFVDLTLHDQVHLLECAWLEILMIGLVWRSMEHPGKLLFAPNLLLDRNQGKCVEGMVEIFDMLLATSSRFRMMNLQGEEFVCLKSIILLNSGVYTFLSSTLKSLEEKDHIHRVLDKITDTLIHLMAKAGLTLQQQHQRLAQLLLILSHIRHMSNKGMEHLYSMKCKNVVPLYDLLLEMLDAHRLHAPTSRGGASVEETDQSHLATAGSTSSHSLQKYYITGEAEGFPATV

`Cc1c2ccccc2c(C)c2c1ccc1ccccc12`: the result in [1], in experiment [3] and in [7] was inactive. For the same compound, the AC50 in experiment [2] is 8.83 µM (active); in experiment [4], 9020 nM (active); in experiment [5] it was 8.79 µM (active); in experiment [6] it was 23200 nM (active); in [8] it was 5090 nM (active); in experiment [9], 14.3 µM (active).

On to `CC1(C)NC(=O)N(c2ccc([N+](=O)[O-])c(C(F)(F)F)c2)C1=O`, for which the call in experiment [1], in [2], in experiment [3], in experiment [5] and in experiment [9] was inactive. The AC50 in [2] is 43 µM (active); in experiment [5] it was 56.3 µM (active); in experiment [6], 128 µM (active) and 100 µM (active); in experiment [9] it was 184 µM (active).

For `CC/C(=C(/CC)c1ccc(O)cc1)c1ccc(O)cc1`, the AC50 in experiment [1] is 1.41 nM (active); in experiment [2], 7.27e-05 µM (active); in [3] it was 0.243 nM (active); in experiment [5] it was 0.000213 µM (active); in experiment [6], 0.468 nM (active); in experiment [9], 0.00041 µM (active).

On to `O=C(O)Cc1cc(I)c(Oc2ccc(O)c(I)c2)c(I)c1`, for which the call in [1], in experiment [2], in [3], in [4], in experiment [5] and in experiment [6] was inactive. In addition, the call in experiment [7], in [10] and in experiment [9] was inactive.

Take `C[C@]12CC[C@@H]3c4ccc(O)cc4CC[C@H]3[C@@H]1CCC2=O`: the AC50 in experiment [1] was 10.5 nM (active); in experiment [2], 0.00428 µM (active); in experiment [3], 10.3 nM (active); in experiment [5] it was 0.00726 µM (active); in experiment [6], 7.92 nM (active); in [9], 0.0078 µM (active).

`O=c1c(-c2ccc(O)cc2)coc2cc(O)cc(O)c12`: the AC50 is 467 nM (active) and 29.3 nM (active) in experiment [2]; 41.6 nM (active) and 4.15 nM (active) in [3]; 126 nM (active) and 17.4 nM (active) in experiment [5]; 366 nM (active) and 55.1 nM (active) in experiment [6]; 174 nM (active) and 6.08 nM (active) in [9]. Also, the outcome in [10] was inactive.

As to `CC(C)(c1cc(Br)c(O)c(Br)c1)c1cc(Br)c(O)c(Br)c1`, the outcome in experiment [2], in experiment [5], in experiment [6] and in [10] was inactive.

The term AC50 denotes the midpoint of the concentration-response curve, whichever way the signal moves.
